Our source for the growth values is PubChem BioAssay (NCI).

The panel holds about 83,000 compounds, 20% with a hit somewhere; the sample as a whole holds those more often.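 Treatment: one concentration, 48 hours, 96-well format. Scoring: percent growth, with anything below 10 considered active.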 The source made the active and inactive calls.

In the experiment the test system is HL-60(TB) leukemia. As to the kind of experiment: NCI-60 one-dose screen, 48 h (100 = growth as untreated, 0 = no growth, -100 = all killed). The settings on record: 10 µM unless noted.
For `CC1=C/C(=N\N=C2/C=C(C)CC(C)(C)C2)CC(C)(C)C1`, the growth was 84.1% (inactive).

Take `COc1ccc(S(=O)(=O)NCCNc2nccc(-c3c(-c4cccc(N)c4)nc4sccn34)n2)cc1`: the growth was 116% (inactive). For `CC1SC(c2ccc(N(C)C)cc2)N(NC(=O)C(O)(c2ccccc2)c2ccccc2)C1=O` (stereo not given), the growth is 84.2% (inactive). Next, `O=C(Nc1cccc(C(F)(F)F)c1)Oc1ccc(Cl)c2cccnc12`: -10.6% (active); `Cc1ccc(S(=O)(=O)NC(=O)NCCSSCCNC(=O)NS(=O)(=O)c2ccc(C)cc2)cc1`: 102% (inactive). The figure for `COc1cc(/C=C/c2cc(/C=C/c3ccc(O)c(OC)c3)n(-c3c(C)cccc3C)c(=O)n2)ccc1O` is 6.05% (active); for `C#Cc1cccc(NC(=O)Nc2cccc(N=C=S)c2)c1` it is 98.7% [8.25 µM] (inactive). For the compound `COc1ccc(-c2cc(=O)oc3ccc(Cl)cc23)cc1F`, the growth was -21.9% (active). The figure for `C/C(=C\c1ccccc1)C(O)C(=O)c1nc2ccc([N+](=O)[O-])cc2[nH]c1=O` (stereo not given) is 83% (inactive); for `CN(C)c1ccc(/C=C\c2cccc[n+]2C)cc1` it is 27.2% (inactive); for `C=C(C)[C@@H]1CC[C@]2(C(=O)NCCCO)CC[C@]3(C)[C@H](CC[C@@H]4[C@@]5(C)CCCNC(C)(C)[C@@H]5CC[C@]43C)[C@@H]12` it is 34.1% (inactive). Take `CCCCCCCCCCCCCCCCCCOc1ccc(CC(=O)OCC[N+]2(C)CCCCC2)cc1`: the growth is 83.4% (inactive). Next, `N#C/C(=C\c1ccc(Cl)cc1)n1nnc2cc(F)c(F)cc21`: -19.4% (active); `COc1cc(/C=C/C(=O)c2cc(-c3ccc(C(F)(F)F)cc3)ccc2O)cc(OC)c1OC`: 13.9% (inactive); `CS(=O)(=O)c1nsc(N)n1`: 105% (inactive). Regarding `CC(CNc1nc(Nc2ccc(Cl)c(Cl)c2)nc(C(Cl)(Cl)Cl)n1)N(C)C` (stereo not given), the growth was -21% (active).

Consider `O=C1/C(=C/c2ccc(Cl)cc2)CCC/C1=C\c1ccc(Cl)cc1`, for which the growth was 83% (inactive). The figure for `O=c1cc(NC2CCN(CCCc3ccccc3)CC2)c2cc(Cl)ccc2o1` is -7.02% (active); for `Cc1ccccc1N1C(=O)c2cc(S(N)(=O)=O)c(Cl)cc2NC1C` (stereo not given) it is 87.9% (inactive).

With `Cn1c2ccccc2c2c3c(c4c5cc(Br)ccc5n(C)c4c21)C(=O)N(O)C3=O`, the growth is -33.2% (active). Next, `CN1C(=O)N(C)C2(c3ccccc3)n3c(s/c(=C\c4ccccc4)c3=O)=NNC12c1ccccc1` (stereo not given): 90.1% (inactive). Take `Fc1cccc(CNc2c3ccccc3nc3ccccc23)c1`: the growth is 47% (inactive). Next, `Cn1cccc1/C=C1\C(=O)Nc2ccccc21`: 103% (inactive).

As for `CCO/C=N/C1=C(C#N)C(c2ccc(Cl)cc2)c2sc3c(F)cccc3c2O1` (stereo not given), the growth was 56.2% (inactive). The figure for `CCn1cc(C(=O)O)c(=O)c2cc(F)c(N3CCN(CC(=O)Nc4ccc(/C(C)=N/OC)cc4)CC3)cc21` is 90.9% (inactive); for `Cc1sc2ncnc(Sc3nc4ccccc4[nH]3)c2c1C` it is -54.7% (active); for `O=C(Nc1ccccc1)Nc1ccc2cc3ccc(NC(=O)Nc4ccccc4)cc3nc2c1` it is 50.9% (inactive). As for `Cc1nc2sc(C(=O)Nc3cccc(Cl)c3C)c(N)c2cc1C(O)c1ccccc1` (stereo not given), the growth was -42.3% (active). Next, `COc1ccc(-c2nc3sccn3c2/C=C/C(=O)c2cc(OC)c(OC)c(OC)c2)cc1`: 56.5% (inactive). The figure for `CCOC(=O)c1c(C(F)(F)F)n([O-])c2ccc(OC)cc2[n+]1=O` is -9.6% (active); for `Cn1c2ccccc2c2c3c(c4c5ccccc5n(CCCCCC#N)c4c21)C(=O)N(O)C3=O` it is -22.3% (active). For `Cc1ccc(OCC(=O)Nc2ccc(Oc3ccccc3)cc2)c([N+](=O)[O-])n1`, the growth is 69% (inactive). As for `COc1cccc(C2CC(=O)Nc3cc4c(cc32)OCO4)c1OC` (stereo not given), the growth is 93.7% (inactive). The figure for `O=C(CN1CCN(c2cc3c(cc2F)c(=O)c(C(=O)O)cn3C2CC2)CC1)N/N=C/c1ccncc1` is 98% (inactive); for `CN1CCN(c2nc(C3=C(c4c[nH]c5ccccc45)C(=O)NC3=O)c3ccccc3n2)CC1` it is 30.7% (inactive); for `CC1NC(C)c2ccc3ccccc3c2O1` (stereo not given) it is 99.4% (inactive).

`COc1ccc(C2=CN3CC=CC3CC2=O)cc1` (stereo not given): the growth is 106% (inactive).

In the case of `N#CCCN=Nc1c(O)[nH]c2ccc([N+](=O)[O-])cc12`, the growth is 96.6% (inactive).

For the compound `O=C1OCC2=C1C(c1ccc(Cl)c(Cl)c1)c1cc3c(cc1N2CCO)OCCO3` (stereo not given), the growth is -18.9% (active). Take `O=C(c1nc2ccccc2[nH]1)C1C(c2ccc(Br)cc2)C2CC3CCCC[C@H]3N2[C@@]12C(=O)Nc1cc(Cl)ccc12` (stereo not given in full): the growth was 12.4% (inactive).
